Laboratory results reported in publication PMC5700166.
Changes are numbered by the printed parent chain.

How the values were obtained:
Assay in all cases: protein-binding microarray (PBM); PBM: ~300 nM protein, 6 mM HEPES pH 7.8, 80 mM KCl, 0.5 mM EDTA, 0.5 mM EGTA, 6% glycerol, 35 ng/ul poly-dIdC, 1% milk, 1 h, room temperature; Ap Aiptasia and Nv Nematostella (sea anemones) / Co Capsaspora / Aq Amphimedon (sponge) / Dm Drosophila / Hu human; RHD is the Rel homology domain; high values mean tight binding
Conditions in all cases: dsDNA, one strand shown
[1] = molecular target: T1, GST-Ap-NF-kB RHD (Exaiptasia pallida (Aiptasia), UniProt A0A913YAJ5 2-422)
T1 sequence: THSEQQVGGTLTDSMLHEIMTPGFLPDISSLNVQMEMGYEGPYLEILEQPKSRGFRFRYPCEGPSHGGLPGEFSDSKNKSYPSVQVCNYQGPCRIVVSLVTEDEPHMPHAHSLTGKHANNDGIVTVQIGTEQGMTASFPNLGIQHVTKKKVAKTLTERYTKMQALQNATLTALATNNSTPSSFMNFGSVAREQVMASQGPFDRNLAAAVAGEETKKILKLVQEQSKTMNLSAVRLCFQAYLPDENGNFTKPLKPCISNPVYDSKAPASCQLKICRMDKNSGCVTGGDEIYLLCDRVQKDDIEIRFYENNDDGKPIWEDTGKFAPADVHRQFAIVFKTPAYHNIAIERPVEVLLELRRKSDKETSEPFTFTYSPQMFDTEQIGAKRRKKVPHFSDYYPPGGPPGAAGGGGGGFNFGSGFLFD

[2] = molecular target: T2, GST-Nv-NF-kB (Cys allele) (Nematostella vectensis, UniProt E5G601 2-411)
T2 sequence: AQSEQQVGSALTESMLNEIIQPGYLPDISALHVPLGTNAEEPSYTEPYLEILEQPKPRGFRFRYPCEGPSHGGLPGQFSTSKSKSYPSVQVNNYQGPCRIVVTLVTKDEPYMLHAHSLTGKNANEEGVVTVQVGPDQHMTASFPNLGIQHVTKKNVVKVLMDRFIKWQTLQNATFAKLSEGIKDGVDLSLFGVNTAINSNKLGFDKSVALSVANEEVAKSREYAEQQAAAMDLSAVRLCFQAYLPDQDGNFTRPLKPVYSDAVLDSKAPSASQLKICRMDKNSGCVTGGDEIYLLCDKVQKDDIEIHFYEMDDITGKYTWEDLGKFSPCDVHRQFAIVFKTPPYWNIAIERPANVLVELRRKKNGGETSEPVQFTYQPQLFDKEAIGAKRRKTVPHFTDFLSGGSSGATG

[3] = molecular target: T3, GST-Nv-NF-kB (Ser allele) (Nematostella vectensis, UniProt A7UNT2 2-411)
T3 sequence: T2 sequence with Q21R, C66S, S207N, E215Q, V217A, E225K, A268E, D399E

[4] = molecular target: T4, GST-Co-NF-kB (Capsaspora owczarzaki, UniProt F1ARL5 200-546)
T4 sequence: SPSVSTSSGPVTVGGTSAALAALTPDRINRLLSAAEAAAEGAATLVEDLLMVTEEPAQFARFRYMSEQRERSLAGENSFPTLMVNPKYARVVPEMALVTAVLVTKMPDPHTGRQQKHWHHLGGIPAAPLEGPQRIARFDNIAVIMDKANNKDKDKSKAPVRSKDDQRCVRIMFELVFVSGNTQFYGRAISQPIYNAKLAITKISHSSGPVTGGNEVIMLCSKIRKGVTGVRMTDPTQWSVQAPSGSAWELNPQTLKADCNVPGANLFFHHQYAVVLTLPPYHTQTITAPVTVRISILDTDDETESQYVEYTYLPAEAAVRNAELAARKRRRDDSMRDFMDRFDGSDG

[5] = molecular target: T5, GST-Dm-Relish (Drosophila melanogaster, UniProt Q94527 99-473)
T5 sequence: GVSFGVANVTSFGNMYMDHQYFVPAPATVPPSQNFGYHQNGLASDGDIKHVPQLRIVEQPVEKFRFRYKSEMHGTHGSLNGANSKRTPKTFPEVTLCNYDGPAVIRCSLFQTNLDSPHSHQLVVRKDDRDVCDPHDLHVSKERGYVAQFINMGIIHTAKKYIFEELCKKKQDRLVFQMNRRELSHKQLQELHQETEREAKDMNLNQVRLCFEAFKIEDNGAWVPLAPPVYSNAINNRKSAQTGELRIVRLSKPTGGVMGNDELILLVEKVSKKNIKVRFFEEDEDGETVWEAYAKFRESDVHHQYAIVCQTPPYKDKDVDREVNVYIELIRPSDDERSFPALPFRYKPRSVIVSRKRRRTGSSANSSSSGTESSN

[6] = molecular target: T6, GST-Aq-NF-kB (Amphimedon queenslandica, UniProt A9Y5G7 2-389)
T6 sequence: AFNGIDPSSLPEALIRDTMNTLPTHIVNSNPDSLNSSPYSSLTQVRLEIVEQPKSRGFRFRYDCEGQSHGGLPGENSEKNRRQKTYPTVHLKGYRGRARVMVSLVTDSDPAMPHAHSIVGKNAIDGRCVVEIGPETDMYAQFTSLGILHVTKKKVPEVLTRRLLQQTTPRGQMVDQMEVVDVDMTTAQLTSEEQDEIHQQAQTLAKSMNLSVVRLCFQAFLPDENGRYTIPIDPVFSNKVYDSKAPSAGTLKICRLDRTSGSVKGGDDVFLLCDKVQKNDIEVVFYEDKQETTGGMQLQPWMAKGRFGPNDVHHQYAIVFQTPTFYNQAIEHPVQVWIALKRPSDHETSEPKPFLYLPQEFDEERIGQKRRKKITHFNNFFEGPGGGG

[7] = molecular target: GST-Hu-p50 (Homo sapiens, UniProt P19838 7-356)
Sequence of GST-Hu-p50 (P19838 7-356): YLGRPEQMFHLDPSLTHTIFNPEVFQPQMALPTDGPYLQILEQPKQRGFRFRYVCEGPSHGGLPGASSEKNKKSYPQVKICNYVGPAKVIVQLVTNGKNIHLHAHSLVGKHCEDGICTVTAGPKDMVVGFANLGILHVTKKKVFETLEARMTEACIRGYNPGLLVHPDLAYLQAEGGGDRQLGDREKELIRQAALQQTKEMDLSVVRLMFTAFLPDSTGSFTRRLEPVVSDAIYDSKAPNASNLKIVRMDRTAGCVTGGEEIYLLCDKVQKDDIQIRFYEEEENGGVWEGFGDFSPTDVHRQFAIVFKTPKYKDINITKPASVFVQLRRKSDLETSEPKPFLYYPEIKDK

Row | Sequence | binding signal [1] | binding signal [2] | binding signal [3] | binding signal [4] | binding signal [5] | binding signal [6] | binding signal [7]
1 | CCGATTAACATCAGGGGGGTGGATGATGTTAATCGGGTCTTGATTCGCTTGACGCTGCTG | 4.23 z-score | 3.15 z-score | 4.75 z-score | 3.78 z-score | 3.78 z-score | 4.03 z-score | 4.19 z-score
2 | CCGATTAACATCACTGTTTCCCCTGATGTTAATCGGGTCTTGATTCGCTTGACGCTGCTG | 5.28 z-score | 7.06 z-score | 9.29 z-score | 7.92 z-score | 2.5 z-score | 4.25 z-score | 4.88 z-score
3 | CCGATTAACATCAGGGGGGAGTATGATGTTAATCGGGTCTTGATTCGCTTGACGCTGCTG | 6.07 z-score | 5.01 z-score | 5.11 z-score | 6.88 z-score | 3.7 z-score | 4.54 z-score | 6.15 z-score
4 | CCGATTAACATCACGTAATTCCCTGATGTTAATCGGGTCTTGATTCGCTTGACGCTGCTG | 3.45 z-score | 4.96 z-score | 5.01 z-score | 4.02 z-score | 6.81 z-score | 4.89 z-score | 3.49 z-score
5 | CCGATTAACATCACTAAATCCCCTGATGTTAATCGGGTCTTGATTCGCTTGACGCTGCTG | 6.91 z-score | 7.06 z-score | 9.63 z-score | 3.45 z-score | 6.49 z-score | 5.34 z-score | 6.6 z-score
6 | CCGATTAACATCAGAGCTTCCCCTGATGTTAATCGGGTCTTGATTCGCTTGACGCTGCTG | 4.5 z-score | 5.06 z-score | 5.75 z-score | 4.37 z-score | 3.56 z-score | 4.57 z-score | 4.17 z-score
7 | CCGATTAACATCACGGGGGAAACTGATGTTAATCGGGTCTTGATTCGCTTGACGCTGCTG | 7.25 z-score | 5.82 z-score | 8.94 z-score | 12.2 z-score | 3.91 z-score | 4.97 z-score | 6.34 z-score
8 | CCGATTAACATCAAAAATCCACCTGATGTTAATCGGGTCTTGATTCGCTTGACGCTGCTG | 2.25 z-score | 2.65 z-score | 3.34 z-score | 1.26 z-score | 4.27 z-score | 3.29 z-score | 4.62 z-score
9 | CCGATTAACATCAGGGAGATCCCTGATGTTAATCGGGTCTTGATTCGCTTGACGCTGCTG | 7.41 z-score | 8.14 z-score | 4.37 z-score | 1.54 z-score | 7.36 z-score | 8.85 z-score | 4.68 z-score
10 | CCGATTAACATCACCACCCCCCCTGATGTTAATCGGGTCTTGATTCGCTTGACGCTGCTG | 4.06 z-score | 3.75 z-score | 3.44 z-score | 3.56 z-score | 4.58 z-score | 3.75 z-score | 4.06 z-score
11 | CCGATTAACATCAGGGAATTTACTGATGTTAATCGGGTCTTGATTCGCTTGACGCTGCTG | 4.29 z-score | 6.69 z-score | 6.33 z-score | 3.89 z-score | 6.87 z-score | 6.82 z-score | 5.14 z-score
12 | CCGATTAACATCAAGAACCCCCTTGATGTTAATCGGGTCTTGATTCGCTTGACGCTGCTG | 7.4 z-score | 6.12 z-score | 7.11 z-score | 1.5 z-score | 8.56 z-score | 6.48 z-score | 6.86 z-score
